Laboratory results taken from the supplement of paper PMC11732987, “Enantioselective OTUD7B fragment discovery through chemoproteomics screening and high-throughput optimisation” (Communications Chemistry, 2025).

Tests used:
Assay in all cases: log2 ratio of Biotin-Ahx-Ub-VS probe labelling (fragment/DMSO); higher = less target engagement (more negative = stronger competition), active = hit call of the paper (q ≤ 0.05, log2 ratio ≤ -1)
Conditions in all cases: compound concentration: 200 uM; treatment time: 3 h
USP42 = target: T1, USP42 (UniProt Q9H9J4)
T1 sequence (whole entry): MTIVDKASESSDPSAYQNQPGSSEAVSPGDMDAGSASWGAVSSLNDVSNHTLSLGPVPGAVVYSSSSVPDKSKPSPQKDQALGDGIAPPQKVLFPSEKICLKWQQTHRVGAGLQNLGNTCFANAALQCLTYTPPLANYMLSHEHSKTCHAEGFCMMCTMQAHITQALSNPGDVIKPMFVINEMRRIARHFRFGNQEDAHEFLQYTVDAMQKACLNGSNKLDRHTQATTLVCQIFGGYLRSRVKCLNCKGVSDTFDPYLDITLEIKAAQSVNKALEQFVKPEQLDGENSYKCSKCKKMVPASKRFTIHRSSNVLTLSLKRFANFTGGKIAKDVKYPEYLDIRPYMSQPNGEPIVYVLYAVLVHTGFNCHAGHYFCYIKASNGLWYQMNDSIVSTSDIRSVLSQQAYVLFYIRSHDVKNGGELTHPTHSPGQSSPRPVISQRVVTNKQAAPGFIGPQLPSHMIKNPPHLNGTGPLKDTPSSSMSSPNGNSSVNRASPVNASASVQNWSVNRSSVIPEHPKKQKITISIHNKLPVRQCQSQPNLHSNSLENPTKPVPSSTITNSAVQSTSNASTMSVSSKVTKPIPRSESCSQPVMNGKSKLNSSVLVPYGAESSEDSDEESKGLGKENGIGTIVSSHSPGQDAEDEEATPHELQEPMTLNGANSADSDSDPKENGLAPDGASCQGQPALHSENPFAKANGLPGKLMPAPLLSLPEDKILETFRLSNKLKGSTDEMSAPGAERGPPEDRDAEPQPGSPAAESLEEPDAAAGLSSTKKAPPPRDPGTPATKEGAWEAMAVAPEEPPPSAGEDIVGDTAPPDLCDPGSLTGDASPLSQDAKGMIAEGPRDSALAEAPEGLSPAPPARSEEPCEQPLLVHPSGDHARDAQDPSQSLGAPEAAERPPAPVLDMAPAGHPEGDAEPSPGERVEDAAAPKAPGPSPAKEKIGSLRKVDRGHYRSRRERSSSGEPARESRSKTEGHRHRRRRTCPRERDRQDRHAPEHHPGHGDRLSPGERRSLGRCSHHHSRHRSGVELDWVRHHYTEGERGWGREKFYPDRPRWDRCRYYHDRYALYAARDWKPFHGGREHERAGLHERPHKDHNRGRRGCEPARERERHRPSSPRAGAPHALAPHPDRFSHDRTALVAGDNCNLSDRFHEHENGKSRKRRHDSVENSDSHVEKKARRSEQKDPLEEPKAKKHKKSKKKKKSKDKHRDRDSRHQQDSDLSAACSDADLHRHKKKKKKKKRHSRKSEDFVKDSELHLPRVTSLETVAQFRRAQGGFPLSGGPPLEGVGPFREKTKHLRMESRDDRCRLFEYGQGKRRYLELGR
Summary of the method: (§1)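 Global-median-normalised Spectronaut label-free quantities were compared by unpaired t-test, and values are average log2 ratios of fragment over vehicle. Only proteins with ≥2 unique peptides were used. HEK293T lysate (495 µg per sample) was treated in triplicate with fragment at 200 µM or vehicle for 3 h and then with Biotin-Ahx-Ub-VS at 0.5 µM final for 1 h. Labelled DUBs were then NeutrAvidin-enriched, digested with LysC and trypsin, and run by diaPASEF LC-MS/MS.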

USP46 = USP46 (UniProt P62068)
Summary of the method: as §1

USP47 = target: T2, USP47 (UniProt Q96K76)
T2 sequence (whole entry): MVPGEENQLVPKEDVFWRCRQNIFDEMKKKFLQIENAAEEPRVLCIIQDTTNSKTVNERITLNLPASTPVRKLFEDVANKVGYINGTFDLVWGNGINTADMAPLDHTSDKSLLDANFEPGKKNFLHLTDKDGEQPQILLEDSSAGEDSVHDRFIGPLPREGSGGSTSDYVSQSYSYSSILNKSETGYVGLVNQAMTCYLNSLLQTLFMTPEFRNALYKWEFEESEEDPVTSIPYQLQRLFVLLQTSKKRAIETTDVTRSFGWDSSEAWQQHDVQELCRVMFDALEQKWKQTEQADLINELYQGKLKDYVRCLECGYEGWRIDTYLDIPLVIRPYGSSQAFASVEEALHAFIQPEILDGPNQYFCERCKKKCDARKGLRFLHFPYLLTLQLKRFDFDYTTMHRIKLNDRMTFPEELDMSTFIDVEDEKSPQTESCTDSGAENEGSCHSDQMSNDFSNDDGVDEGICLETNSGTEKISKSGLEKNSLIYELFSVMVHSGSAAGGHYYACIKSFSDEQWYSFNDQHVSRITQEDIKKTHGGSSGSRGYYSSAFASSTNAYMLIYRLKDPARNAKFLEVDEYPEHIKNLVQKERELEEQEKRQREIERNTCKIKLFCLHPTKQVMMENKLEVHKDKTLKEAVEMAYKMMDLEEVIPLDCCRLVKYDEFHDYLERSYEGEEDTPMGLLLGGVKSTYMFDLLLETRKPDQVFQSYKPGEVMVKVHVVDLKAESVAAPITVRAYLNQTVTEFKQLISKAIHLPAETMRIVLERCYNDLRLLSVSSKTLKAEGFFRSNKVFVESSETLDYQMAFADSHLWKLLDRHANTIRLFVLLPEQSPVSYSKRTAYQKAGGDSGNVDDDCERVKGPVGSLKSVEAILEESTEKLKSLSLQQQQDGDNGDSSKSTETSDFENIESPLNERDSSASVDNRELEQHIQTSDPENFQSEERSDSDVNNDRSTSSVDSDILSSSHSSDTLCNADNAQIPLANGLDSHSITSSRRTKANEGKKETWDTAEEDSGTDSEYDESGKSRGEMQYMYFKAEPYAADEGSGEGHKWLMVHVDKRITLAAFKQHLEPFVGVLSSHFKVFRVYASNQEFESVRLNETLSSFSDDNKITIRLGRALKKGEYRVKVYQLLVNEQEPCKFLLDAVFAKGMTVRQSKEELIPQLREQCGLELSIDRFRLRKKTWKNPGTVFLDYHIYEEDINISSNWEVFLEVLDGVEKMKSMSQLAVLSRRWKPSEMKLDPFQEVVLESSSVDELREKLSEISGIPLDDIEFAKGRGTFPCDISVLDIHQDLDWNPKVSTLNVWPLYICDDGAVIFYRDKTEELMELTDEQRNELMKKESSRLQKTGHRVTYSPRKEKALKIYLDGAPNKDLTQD
Summary of the method: as §1

USP48 = target: T3, USP48 (UniProt Q86UV5)
T3 sequence (whole entry): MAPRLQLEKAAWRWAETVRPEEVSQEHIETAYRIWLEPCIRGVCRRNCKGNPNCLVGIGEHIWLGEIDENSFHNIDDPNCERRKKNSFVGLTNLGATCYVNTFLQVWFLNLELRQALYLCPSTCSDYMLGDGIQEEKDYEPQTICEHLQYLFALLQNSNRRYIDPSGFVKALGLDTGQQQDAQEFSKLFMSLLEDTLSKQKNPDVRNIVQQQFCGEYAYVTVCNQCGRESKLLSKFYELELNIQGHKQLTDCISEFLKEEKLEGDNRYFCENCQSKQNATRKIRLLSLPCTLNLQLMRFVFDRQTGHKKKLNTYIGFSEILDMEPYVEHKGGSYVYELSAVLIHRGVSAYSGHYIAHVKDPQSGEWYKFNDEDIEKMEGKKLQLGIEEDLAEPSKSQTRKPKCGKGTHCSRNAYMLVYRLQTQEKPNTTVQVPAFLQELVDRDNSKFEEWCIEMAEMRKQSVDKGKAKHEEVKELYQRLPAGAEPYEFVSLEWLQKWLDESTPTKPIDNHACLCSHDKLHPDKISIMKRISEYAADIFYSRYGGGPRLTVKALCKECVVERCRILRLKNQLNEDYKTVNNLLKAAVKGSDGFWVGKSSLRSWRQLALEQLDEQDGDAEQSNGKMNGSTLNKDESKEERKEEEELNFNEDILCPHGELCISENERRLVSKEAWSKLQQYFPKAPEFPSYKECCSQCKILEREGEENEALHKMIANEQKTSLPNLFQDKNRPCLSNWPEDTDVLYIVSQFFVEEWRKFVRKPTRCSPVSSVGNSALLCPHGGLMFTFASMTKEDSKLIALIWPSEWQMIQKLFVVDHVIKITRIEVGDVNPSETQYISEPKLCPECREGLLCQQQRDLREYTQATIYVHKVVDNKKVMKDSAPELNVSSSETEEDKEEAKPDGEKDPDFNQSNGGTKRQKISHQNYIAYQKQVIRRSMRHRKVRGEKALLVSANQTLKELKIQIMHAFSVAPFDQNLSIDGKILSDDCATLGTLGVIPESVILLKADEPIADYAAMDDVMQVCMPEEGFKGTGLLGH
Summary of the method: as §1

USP5 = target: T4, USP5 (UniProt P45974)
T4 sequence (whole entry): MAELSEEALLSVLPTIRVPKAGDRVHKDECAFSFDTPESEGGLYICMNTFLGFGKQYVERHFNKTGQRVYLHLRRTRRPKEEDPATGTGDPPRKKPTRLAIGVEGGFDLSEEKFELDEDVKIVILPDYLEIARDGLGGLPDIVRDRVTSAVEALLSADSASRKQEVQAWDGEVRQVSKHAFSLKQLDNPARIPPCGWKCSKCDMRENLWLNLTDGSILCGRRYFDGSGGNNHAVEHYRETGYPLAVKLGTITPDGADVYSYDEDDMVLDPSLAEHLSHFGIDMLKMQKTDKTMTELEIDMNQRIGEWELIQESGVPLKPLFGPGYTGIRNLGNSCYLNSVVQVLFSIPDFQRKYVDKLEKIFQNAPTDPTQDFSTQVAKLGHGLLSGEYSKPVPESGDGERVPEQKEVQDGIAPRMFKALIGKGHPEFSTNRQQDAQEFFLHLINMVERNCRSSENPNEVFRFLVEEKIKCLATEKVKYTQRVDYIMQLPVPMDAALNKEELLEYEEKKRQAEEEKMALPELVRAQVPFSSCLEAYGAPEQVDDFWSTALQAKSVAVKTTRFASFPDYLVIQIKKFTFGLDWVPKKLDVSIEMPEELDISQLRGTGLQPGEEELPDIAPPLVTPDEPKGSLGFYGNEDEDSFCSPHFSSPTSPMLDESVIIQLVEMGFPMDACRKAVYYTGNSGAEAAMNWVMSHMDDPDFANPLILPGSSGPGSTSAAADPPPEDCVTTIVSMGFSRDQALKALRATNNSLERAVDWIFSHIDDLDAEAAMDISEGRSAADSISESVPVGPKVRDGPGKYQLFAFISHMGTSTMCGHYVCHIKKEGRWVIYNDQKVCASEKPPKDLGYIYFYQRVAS
Summary of the method: as §1

USP54 = USP54 (UniProt Q70EL1)
Summary of the method: as §1

USP7 = USP7 (UniProt Q93009)
Summary of the method: as §1

USP8 = target: T5, USP8 (UniProt P40818)
T5 sequence (whole entry): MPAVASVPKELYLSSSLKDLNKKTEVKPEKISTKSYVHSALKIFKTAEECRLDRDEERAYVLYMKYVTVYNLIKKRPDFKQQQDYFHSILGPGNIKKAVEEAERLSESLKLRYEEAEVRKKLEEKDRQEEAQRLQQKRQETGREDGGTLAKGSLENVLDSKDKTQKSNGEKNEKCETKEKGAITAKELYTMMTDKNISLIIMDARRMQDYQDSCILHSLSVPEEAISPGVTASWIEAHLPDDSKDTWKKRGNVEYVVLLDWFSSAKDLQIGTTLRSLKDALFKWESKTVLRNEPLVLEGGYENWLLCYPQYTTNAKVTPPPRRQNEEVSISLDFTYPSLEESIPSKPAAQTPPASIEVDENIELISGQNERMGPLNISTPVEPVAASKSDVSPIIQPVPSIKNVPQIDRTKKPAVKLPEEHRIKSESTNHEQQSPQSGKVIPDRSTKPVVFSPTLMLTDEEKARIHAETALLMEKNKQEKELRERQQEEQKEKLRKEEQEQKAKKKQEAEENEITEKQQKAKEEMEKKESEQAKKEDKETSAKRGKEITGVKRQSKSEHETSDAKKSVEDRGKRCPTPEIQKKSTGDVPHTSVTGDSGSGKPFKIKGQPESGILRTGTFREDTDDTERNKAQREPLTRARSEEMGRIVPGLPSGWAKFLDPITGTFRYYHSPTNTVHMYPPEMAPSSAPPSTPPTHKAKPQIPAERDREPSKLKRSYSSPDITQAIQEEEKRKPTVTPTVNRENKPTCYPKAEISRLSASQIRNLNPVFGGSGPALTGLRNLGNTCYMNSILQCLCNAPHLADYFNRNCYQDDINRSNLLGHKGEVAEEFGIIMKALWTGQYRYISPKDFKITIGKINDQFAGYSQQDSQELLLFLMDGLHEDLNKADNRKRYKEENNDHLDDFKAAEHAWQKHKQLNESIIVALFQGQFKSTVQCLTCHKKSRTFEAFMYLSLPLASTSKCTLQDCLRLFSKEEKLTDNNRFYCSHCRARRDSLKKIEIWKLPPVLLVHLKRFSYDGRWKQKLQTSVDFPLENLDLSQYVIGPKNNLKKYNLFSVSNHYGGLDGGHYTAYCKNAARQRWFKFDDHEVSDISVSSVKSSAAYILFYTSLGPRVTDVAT
Summary of the method: as §1

USP9X = USP9X (UniProt Q93008)
Summary of the method: as §1

UniProt O00487 = target: UniProt O00487
Summary of the method: as §1

Measured: log2 ratio of Biotin-Ahx-Ub-VS probe labelling

Sequence of USP46 (P62068 whole entry): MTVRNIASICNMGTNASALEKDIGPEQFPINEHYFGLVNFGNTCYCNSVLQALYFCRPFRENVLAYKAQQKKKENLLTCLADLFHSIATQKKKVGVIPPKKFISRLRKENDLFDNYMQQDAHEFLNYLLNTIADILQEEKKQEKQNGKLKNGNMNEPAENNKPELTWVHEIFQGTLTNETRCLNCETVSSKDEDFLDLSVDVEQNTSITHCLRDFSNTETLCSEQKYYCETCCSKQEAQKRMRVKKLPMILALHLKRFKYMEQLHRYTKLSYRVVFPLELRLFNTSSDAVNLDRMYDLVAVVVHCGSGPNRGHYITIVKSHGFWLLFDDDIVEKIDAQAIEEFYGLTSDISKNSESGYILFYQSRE
Sequence of UniProt O00487 (O00487 whole entry): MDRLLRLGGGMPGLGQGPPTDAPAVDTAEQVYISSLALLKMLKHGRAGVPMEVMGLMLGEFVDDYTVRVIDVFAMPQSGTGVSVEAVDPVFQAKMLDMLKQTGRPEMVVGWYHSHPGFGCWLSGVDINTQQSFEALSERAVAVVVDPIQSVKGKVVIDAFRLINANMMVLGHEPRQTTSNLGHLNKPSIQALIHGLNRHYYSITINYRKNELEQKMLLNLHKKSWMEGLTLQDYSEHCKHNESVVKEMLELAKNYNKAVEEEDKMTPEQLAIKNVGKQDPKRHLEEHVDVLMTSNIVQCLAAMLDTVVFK
Sequence of USP9X (Q93008 whole entry): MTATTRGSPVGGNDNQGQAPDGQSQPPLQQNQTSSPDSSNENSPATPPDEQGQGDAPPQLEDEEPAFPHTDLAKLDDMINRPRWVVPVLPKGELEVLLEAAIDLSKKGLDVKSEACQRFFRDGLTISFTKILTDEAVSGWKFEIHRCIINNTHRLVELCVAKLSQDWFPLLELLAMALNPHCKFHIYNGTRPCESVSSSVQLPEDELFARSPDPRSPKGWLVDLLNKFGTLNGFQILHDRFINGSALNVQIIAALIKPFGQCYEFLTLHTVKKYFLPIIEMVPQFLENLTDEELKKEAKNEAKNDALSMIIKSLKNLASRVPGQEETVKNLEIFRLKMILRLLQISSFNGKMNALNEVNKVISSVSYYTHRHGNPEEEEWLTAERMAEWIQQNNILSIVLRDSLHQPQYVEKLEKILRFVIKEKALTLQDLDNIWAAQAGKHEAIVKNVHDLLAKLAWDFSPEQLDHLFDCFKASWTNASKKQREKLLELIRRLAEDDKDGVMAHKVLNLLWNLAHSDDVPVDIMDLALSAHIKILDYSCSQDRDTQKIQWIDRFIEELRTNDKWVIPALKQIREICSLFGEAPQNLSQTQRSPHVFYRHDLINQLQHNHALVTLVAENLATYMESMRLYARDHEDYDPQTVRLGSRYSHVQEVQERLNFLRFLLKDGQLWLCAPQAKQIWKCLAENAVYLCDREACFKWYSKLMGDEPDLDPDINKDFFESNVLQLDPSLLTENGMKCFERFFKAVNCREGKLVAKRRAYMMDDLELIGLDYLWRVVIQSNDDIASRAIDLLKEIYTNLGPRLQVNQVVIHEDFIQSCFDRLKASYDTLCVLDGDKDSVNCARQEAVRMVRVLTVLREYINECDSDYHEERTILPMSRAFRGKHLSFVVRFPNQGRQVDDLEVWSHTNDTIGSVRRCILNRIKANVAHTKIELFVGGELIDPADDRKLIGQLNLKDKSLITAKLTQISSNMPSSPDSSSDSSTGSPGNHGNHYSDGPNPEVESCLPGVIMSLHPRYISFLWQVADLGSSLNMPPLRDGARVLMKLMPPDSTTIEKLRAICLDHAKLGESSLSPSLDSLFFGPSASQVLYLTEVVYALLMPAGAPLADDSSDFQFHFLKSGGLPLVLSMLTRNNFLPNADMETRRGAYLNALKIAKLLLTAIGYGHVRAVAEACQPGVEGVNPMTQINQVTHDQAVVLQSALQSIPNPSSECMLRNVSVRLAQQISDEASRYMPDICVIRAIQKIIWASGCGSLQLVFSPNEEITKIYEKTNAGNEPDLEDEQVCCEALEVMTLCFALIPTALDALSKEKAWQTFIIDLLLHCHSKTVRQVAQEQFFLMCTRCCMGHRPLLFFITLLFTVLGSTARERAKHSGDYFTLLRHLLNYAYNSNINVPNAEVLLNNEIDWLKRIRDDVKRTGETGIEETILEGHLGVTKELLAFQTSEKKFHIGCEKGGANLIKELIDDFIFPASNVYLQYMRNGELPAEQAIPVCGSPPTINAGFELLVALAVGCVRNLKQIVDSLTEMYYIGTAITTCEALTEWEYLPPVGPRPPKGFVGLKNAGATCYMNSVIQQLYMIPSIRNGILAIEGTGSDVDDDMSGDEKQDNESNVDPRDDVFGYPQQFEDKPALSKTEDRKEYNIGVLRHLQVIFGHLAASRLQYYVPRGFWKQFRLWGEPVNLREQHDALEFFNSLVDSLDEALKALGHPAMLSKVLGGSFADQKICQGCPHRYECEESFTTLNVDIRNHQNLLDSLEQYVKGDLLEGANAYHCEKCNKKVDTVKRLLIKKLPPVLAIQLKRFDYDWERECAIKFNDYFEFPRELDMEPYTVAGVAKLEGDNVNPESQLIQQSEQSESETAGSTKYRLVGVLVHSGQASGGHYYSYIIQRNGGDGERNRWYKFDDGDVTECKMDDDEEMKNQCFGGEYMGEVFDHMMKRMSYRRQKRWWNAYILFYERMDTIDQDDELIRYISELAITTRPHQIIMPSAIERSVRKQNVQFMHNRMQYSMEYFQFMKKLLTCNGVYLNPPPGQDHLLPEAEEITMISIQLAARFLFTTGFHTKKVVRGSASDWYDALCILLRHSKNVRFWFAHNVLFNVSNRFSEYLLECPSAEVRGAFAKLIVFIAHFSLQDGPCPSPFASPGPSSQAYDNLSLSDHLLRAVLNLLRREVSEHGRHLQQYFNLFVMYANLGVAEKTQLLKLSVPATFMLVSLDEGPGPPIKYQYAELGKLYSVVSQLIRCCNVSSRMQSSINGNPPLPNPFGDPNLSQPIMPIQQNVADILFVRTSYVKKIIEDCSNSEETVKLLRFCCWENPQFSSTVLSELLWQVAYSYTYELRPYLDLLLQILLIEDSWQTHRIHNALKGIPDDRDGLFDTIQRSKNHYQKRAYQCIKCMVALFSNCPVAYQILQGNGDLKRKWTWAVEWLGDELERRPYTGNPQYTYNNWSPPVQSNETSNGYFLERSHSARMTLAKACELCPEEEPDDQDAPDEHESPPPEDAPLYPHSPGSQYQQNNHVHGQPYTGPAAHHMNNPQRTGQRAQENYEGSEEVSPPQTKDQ
Sequence of USP54 (Q70EL1 whole entry): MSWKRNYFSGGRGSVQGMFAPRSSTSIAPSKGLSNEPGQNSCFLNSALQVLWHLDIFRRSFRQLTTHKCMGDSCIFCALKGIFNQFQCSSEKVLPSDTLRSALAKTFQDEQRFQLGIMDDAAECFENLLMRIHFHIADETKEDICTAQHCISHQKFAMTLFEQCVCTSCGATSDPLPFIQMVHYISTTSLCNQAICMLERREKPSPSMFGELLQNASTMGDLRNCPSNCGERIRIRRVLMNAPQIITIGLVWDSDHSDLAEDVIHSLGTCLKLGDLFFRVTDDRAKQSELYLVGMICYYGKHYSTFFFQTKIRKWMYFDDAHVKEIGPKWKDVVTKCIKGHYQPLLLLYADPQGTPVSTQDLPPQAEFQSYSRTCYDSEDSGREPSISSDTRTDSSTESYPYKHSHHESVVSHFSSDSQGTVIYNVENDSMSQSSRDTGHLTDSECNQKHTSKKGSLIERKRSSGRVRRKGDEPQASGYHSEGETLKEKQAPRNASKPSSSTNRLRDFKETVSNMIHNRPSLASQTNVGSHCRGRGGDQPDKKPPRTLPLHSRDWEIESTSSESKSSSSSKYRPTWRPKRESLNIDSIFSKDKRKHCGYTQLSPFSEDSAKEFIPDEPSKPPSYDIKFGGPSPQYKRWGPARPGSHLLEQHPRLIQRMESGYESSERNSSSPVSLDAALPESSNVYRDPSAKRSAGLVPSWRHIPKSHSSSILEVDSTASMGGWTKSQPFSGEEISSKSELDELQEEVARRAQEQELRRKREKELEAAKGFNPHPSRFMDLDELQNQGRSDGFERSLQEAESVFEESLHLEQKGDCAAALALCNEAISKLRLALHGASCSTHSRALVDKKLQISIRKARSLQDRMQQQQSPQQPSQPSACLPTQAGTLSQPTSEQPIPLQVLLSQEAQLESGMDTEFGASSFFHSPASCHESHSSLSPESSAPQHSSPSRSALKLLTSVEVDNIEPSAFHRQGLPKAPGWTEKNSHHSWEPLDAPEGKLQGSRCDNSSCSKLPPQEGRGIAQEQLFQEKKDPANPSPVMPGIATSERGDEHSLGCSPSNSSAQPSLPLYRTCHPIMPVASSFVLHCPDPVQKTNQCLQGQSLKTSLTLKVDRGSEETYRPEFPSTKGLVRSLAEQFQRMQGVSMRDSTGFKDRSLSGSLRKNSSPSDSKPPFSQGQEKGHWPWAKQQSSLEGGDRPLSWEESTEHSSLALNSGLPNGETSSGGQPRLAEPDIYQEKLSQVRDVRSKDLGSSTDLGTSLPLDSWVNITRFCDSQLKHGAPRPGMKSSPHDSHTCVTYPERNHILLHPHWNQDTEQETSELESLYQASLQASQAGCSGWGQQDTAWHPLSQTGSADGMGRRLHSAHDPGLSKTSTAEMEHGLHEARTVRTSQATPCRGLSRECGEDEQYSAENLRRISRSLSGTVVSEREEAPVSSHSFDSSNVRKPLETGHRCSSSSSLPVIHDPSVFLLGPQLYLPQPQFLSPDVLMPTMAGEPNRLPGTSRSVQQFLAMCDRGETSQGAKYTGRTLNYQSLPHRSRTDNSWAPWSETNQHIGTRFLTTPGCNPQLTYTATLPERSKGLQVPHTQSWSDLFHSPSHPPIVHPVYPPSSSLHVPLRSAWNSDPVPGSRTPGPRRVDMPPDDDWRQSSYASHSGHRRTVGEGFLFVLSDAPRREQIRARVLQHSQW

O=C(CN1CCN(C(=O)CCl)CC1)Nc1cccc(F)c1
inactive: USP42 -0.241 | USP46 -0.173 | USP47 -0.178 | USP48 -0.419 | USP5 0.215 | USP54 0.835 | USP7 -0.436 | USP8 -0.23 | USP9X -0.429 | UniProt O00487 0.0211

Cl.O=C(CN1CCN(C(=O)CCl)CC1)Nc1ccc(F)cc1
inactive: USP42 0.733 | USP46 0.0462 | USP47 -0.158 | USP48 -0.321 | USP5 0.365 | USP54 0.194 | USP7 -0.291 | USP8 0.234 | USP9X 0.0748 | UniProt O00487 -0.0621

COc1ccc(-c2csc(NC(=O)CCl)n2)cc1
inactive: USP42 -0.269 | USP46 -0.355 | USP47 -0.0139 | USP48 -0.611 | USP5 0.0191 | USP54 0.204 | USP7 -0.576 | USP8 -0.316 | USP9X -0.66 | UniProt O00487 -0.101
